Holding throughout (assay): DAPPL (digital affinity profiling via proximity ligation, sequencing); 10 mM Tris-HCl pH 7.5, 50 mM NaCl, 1 mM DTT, 4% glycerol, room temperature, 30 min; GST-TFs on glutathione beads, 16-mer random dsDNA library, 0.1% formaldehyde crosslink after washing; high values mean tight binding
The target in test [1] is T1, FEV (Homo sapiens, UniProt Q99581 1-238).
T1 sequence: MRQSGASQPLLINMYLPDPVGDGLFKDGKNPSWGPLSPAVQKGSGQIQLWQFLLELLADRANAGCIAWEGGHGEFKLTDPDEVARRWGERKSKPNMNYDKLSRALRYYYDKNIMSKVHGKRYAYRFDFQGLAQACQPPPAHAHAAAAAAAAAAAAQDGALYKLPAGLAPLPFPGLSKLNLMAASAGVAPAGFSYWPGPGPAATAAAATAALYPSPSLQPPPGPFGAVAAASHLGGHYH
The settings on record: protein: recombinant; tags: N-terminal GST; dsDNA, one strand shown. In outline: (§1)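 Human transcription factors fused to GST were expressed in yeast, captured on glutathione beads, given DNA barcodes and pooled with a GST-only negative control. Pools were incubated with 200 nmole of a 16-mer random double-stranded DNA library in Tris/NaCl/DTT/glycerol buffer at room temperature for 30 min. They were then washed, crosslinked with 0.1% formaldehyde, proximity-ligated (BsaI/T4 ligase, 1 h, 37 °C), PCR-amplified and sequenced on an Illumina NextSeq500. Binding signal is each 6-mer's read frequency for a factor divided by its frequency for the GST control.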

Test [2] concerns the target ETV5 (Homo sapiens, UniProt P41161 1-510). Conditions: protein: recombinant; tags: N-terminal GST; dsDNA, one strand shown. In outline:
as §1

The target of test [3] is HSF1 (Homo sapiens, UniProt Q00613 1-529). Conditions: protein: recombinant; tags: N-terminal GST; chain copies: 3; dsDNA, one strand shown. In outline:
as §1

Test [4] deals with T2, SPIC (Homo sapiens, UniProt Q8N5J4 1-248).
T2 sequence: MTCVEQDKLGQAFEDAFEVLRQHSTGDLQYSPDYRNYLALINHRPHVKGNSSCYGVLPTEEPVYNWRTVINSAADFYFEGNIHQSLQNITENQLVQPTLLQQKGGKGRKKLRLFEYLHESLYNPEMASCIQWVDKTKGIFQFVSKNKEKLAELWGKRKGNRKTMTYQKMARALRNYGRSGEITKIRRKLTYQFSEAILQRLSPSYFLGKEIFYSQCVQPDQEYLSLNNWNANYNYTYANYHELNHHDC
Conditions: protein: recombinant; tags: N-terminal GST; dsDNA, one strand shown. In outline:
as §1

In test [5] the target is ELF4 (Homo sapiens, UniProt Q99607 1-663). The settings on record: protein: recombinant; tags: N-terminal GST; dsDNA, one strand shown. In outline: as §1
Chain of ELF4 (Q99607 whole entry): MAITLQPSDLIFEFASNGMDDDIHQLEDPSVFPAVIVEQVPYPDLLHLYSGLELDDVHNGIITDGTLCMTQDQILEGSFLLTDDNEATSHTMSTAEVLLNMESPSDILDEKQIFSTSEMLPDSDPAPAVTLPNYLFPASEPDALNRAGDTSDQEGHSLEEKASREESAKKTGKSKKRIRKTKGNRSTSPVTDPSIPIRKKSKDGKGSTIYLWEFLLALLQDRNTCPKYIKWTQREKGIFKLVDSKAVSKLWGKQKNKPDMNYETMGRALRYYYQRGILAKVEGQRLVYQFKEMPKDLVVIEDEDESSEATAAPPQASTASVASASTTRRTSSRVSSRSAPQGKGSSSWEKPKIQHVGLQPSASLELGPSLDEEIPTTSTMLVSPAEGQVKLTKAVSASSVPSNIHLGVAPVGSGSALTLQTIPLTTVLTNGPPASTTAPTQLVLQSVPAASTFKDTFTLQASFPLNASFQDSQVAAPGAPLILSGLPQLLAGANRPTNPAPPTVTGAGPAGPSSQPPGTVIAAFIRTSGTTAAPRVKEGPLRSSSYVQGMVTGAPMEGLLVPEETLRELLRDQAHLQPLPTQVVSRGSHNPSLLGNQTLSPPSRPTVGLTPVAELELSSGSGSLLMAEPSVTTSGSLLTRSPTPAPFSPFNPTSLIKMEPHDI
In test [6] the target is T3, ELK4 (Homo sapiens, UniProt P28324-2 1-405).
T3 sequence: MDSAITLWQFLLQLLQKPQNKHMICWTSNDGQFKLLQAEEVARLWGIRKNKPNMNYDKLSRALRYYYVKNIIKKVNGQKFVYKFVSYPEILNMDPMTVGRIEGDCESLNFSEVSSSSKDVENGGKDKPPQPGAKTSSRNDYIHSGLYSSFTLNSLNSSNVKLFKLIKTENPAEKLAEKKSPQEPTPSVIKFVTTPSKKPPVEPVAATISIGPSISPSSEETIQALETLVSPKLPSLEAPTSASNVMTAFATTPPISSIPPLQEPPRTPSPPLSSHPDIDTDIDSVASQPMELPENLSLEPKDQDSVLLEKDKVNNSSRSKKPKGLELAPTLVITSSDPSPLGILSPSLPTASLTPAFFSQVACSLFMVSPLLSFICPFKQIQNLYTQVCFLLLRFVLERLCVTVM
The settings on record: protein: recombinant; tags: N-terminal GST; dsDNA, one strand shown. In outline: as §1

Test [7] concerns the target T4, ETV2 (Homo sapiens, UniProt O00321 1-342).
T4 sequence: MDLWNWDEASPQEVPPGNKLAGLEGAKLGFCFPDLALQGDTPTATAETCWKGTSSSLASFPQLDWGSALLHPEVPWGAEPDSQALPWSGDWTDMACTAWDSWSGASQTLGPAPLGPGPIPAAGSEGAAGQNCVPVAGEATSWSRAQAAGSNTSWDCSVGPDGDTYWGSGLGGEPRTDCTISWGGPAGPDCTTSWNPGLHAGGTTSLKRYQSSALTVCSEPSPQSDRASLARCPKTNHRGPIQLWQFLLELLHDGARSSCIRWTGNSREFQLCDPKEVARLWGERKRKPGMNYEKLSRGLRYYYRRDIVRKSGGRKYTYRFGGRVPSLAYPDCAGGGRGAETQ
The settings on record: protein: recombinant; tags: N-terminal GST; dsDNA, one strand shown. A digest of the protocol: as §1

In test [8] the target is T5, ELF3 (Homo sapiens, UniProt P78545 1-371).
T5 sequence: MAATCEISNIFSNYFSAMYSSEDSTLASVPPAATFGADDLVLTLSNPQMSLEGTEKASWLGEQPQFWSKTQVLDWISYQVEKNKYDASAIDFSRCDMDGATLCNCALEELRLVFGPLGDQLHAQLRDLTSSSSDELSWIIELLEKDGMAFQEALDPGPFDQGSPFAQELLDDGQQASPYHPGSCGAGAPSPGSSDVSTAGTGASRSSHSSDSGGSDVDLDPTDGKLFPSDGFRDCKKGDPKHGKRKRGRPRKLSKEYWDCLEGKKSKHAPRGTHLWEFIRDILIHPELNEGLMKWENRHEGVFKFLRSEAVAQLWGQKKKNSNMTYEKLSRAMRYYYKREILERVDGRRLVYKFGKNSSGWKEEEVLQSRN
Conditions: protein: recombinant; tags: N-terminal GST; dsDNA, one strand shown. In outline:
as §1

The target of test [9] is CRX (Homo sapiens, UniProt O43186 1-299). The settings on record: protein: recombinant; tags: N-terminal GST; dsDNA, one strand shown. A digest of the protocol:
as §1

The target of test [10] is ETV1 (Homo sapiens, UniProt P50549 1-477). Conditions: protein: recombinant; tags: N-terminal GST; dsDNA, one strand shown. In outline: as §1
Chain of ETV1 (P50549 whole entry): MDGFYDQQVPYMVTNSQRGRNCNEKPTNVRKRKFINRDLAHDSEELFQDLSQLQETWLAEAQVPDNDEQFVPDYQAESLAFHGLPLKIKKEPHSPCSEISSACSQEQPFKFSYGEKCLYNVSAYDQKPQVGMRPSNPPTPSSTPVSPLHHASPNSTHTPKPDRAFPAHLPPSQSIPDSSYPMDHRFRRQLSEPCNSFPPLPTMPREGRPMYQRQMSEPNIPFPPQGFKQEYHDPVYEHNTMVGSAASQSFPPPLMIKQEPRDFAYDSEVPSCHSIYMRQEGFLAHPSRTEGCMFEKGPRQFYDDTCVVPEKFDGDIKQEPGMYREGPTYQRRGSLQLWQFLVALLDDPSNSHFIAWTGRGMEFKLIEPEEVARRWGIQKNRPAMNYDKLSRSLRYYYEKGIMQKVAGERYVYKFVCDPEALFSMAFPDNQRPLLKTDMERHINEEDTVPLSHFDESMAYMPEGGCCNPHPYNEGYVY
The target in test [11] is T6, ERF (Homo sapiens, UniProt P50548 1-548).
T6 sequence: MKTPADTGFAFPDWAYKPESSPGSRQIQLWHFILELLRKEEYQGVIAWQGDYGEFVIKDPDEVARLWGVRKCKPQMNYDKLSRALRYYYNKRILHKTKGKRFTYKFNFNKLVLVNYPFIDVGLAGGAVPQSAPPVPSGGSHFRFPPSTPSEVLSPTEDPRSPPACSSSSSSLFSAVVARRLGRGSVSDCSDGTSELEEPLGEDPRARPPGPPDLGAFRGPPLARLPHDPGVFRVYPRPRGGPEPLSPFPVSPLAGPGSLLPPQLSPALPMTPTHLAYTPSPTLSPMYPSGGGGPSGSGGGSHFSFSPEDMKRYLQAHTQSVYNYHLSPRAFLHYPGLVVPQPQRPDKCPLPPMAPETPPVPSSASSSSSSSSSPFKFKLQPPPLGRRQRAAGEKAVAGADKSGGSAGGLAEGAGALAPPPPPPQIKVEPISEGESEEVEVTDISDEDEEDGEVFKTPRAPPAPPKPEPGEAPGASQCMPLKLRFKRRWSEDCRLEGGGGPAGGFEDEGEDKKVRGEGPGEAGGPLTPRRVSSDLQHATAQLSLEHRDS
Conditions: protein: recombinant; tags: N-terminal GST; dsDNA, one strand shown. In outline:
as §1

Test [12] addresses T7, ETV3L (Homo sapiens, UniProt Q6ZN32 1-361).
T7 sequence: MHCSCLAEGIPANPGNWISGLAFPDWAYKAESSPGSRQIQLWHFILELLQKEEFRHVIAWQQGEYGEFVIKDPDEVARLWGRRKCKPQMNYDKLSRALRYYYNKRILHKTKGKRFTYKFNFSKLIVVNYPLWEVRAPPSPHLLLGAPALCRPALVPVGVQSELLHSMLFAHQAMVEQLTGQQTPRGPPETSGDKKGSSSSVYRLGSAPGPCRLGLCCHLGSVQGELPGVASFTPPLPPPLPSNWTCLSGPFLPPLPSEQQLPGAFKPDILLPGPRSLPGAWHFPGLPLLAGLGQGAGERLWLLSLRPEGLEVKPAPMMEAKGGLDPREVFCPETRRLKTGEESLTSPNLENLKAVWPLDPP
Conditions: protein: recombinant; tags: N-terminal GST; dsDNA, one strand shown. In outline: as §1

Test [13] deals with T8, ETS2 (Homo sapiens, UniProt P15036 1-469).
T8 sequence: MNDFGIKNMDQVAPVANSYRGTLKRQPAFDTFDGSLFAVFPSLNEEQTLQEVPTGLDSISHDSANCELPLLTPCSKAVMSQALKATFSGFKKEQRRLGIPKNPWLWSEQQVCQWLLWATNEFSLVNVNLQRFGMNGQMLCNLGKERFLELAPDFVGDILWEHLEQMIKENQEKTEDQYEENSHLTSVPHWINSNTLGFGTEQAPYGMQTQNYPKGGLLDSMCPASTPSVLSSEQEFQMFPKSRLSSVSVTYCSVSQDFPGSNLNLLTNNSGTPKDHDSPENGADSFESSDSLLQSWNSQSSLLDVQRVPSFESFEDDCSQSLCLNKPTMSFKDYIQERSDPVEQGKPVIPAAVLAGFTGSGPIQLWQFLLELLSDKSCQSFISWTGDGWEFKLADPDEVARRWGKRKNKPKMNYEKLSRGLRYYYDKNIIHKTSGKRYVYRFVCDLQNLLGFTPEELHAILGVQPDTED
The settings on record: protein: recombinant; tags: N-terminal GST; dsDNA, one strand shown. A digest of the protocol:
as §1

The target of test [14] is T9, SPDEF (Homo sapiens, UniProt O95238 1-335).
T9 sequence: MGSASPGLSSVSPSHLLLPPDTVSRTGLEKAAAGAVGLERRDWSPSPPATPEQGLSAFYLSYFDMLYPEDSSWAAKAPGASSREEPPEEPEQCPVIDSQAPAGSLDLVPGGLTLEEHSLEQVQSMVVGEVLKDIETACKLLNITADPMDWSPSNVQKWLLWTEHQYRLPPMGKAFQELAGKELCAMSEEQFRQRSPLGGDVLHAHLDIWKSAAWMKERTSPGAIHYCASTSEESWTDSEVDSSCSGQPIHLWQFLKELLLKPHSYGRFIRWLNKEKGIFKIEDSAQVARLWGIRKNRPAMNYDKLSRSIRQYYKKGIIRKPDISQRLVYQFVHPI
Conditions: protein: recombinant; tags: N-terminal GST; dsDNA, one strand shown. In outline:
as §1

Test [15] deals with T10, ETV7 (Homo sapiens, UniProt Q9Y603 1-341).
T10 sequence: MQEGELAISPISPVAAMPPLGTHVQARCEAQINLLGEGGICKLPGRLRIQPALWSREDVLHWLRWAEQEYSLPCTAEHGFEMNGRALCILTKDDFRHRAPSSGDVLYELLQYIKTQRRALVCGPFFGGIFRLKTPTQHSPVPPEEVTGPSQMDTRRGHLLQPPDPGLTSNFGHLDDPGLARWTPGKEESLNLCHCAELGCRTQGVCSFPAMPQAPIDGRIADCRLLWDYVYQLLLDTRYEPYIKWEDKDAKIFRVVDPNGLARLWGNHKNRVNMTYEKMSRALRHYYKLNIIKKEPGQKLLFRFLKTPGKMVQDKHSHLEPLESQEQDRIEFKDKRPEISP
Conditions: protein: recombinant; tags: N-terminal GST; dsDNA, one strand shown. In outline:
as §1

The target of test [16] is T11, ELF5 (Homo sapiens, UniProt Q9UKW6-2 1-255).
T11 sequence: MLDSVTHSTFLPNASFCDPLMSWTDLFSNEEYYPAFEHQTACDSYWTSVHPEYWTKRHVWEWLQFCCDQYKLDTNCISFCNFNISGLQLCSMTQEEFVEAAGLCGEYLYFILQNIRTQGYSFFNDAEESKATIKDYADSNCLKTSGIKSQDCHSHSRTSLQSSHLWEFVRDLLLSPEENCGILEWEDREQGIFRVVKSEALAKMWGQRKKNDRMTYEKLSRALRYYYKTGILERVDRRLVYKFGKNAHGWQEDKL
The settings on record: protein: recombinant; tags: N-terminal GST; dsDNA, one strand shown. In outline:
as §1

Test [17] deals with T12, ETV3 (Homo sapiens, UniProt P41162-2 1-143).
T12 sequence: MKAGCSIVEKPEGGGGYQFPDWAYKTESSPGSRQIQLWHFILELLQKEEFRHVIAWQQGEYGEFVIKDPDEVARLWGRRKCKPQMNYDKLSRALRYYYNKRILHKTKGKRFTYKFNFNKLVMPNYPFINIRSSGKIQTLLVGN
The settings on record: protein: recombinant; tags: N-terminal GST; dsDNA, one strand shown. In outline: as §1

The target in test [18] is ETV6 (Homo sapiens, UniProt P41212 1-452). Conditions: protein: recombinant; tags: N-terminal GST; dsDNA, one strand shown. In outline:
as §1

Chain of ETV6 (P41212 whole entry): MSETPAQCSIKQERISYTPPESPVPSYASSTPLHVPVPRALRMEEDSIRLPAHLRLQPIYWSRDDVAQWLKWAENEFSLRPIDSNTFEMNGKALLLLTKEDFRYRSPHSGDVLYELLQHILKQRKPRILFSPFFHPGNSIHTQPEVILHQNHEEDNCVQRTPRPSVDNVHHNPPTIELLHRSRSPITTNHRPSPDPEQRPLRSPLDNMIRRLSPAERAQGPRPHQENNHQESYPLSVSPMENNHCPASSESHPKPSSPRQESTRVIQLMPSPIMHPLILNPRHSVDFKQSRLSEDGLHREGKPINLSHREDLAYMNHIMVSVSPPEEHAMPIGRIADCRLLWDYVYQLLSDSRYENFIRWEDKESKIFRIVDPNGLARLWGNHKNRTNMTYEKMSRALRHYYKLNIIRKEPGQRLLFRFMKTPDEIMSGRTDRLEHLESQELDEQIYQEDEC
Chain of HSF1 (Q00613 whole entry): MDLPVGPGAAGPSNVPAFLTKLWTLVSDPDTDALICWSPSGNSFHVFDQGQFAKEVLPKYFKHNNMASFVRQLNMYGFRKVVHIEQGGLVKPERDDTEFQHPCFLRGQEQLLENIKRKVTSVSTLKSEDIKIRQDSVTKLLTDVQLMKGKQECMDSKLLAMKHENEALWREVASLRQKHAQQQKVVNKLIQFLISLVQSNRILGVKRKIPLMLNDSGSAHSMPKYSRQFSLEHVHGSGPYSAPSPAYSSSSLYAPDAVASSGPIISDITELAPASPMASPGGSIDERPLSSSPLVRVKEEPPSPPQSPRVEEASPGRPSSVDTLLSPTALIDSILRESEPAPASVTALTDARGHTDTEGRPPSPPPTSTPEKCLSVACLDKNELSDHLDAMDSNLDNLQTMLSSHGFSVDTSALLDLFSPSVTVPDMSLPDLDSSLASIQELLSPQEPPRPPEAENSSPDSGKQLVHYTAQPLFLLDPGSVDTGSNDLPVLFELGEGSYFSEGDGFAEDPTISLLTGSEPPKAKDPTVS
Chain of CRX (O43186 whole entry): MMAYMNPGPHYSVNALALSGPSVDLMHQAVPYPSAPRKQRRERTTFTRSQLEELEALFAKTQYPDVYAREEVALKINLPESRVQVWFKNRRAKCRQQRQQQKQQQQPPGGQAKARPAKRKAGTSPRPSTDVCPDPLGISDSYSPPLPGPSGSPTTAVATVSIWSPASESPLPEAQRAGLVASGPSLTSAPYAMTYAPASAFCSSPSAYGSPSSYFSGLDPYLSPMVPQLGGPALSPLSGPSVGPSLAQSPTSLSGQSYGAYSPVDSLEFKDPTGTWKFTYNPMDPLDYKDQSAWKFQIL
Chain of ETV5 (P41161 whole entry): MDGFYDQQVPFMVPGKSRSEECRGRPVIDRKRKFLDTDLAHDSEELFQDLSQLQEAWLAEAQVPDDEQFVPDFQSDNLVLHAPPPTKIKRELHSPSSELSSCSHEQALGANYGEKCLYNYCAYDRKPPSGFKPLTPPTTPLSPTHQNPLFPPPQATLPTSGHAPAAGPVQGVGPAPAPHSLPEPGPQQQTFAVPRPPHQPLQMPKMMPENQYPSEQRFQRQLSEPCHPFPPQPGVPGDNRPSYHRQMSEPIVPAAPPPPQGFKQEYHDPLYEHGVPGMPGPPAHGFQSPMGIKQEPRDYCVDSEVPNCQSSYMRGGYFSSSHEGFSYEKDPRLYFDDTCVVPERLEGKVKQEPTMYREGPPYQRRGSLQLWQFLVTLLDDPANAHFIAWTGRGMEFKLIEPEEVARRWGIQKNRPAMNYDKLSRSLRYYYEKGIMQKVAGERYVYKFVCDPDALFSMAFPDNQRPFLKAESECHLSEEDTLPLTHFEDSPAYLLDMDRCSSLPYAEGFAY

For the sequence TACTCA, the binding signal in [1] was 1.24 fold enrichment (6-mer frequency, TF over GST control); in [2], 1.17 fold enrichment (6-mer frequency, TF over GST control); in test [3], 1.12 fold enrichment (6-mer frequency, TF over GST control); in test [4], 1.19 fold enrichment (6-mer frequency, TF over GST control); in test [5], 1.23 fold enrichment (6-mer frequency, TF over GST control); in test [6], 1.13 fold enrichment (6-mer frequency, TF over GST control). Also, the binding signal is 1.17 fold enrichment (6-mer frequency, TF over GST control) in test [7]; 1.22 fold enrichment (6-mer frequency, TF over GST control) in [8]; 1.26 fold enrichment (6-mer frequency, TF over GST control) in test [9]; 1.19 fold enrichment (6-mer frequency, TF over GST control) in [10]; 1.14 fold enrichment (6-mer frequency, TF over GST control) in test [11]; 1.23 fold enrichment (6-mer frequency, TF over GST control) in test [12]. The binding signal in test [13] is 1.19 fold enrichment (6-mer frequency, TF over GST control); in test [14] it was 1.18 fold enrichment (6-mer frequency, TF over GST control); in [15], 1.06 fold enrichment (6-mer frequency, TF over GST control); in [16], 1.18 fold enrichment (6-mer frequency, TF over GST control); in test [17] it was 1.14 fold enrichment (6-mer frequency, TF over GST control); in test [18], 1.22 fold enrichment (6-mer frequency, TF over GST control).

Source of the values: paper PMC7862700, “An all-to-all approach to the identification of sequence-specific readers for epigenetic DNA modifications on cytosine”.
